Test [1] relates to Klebsiella pneumoniae. The conditions noted are these: Concentration 32 ug.mL-1;; ASSAY_TEST Inhibition of Bacterial Growth; detection method Absorption (OD600); MEDIA CAMHB; plate type 384well; NBS; CORNING #3640; time 18 hr.
Test [2] has as its system Candida albicans. The conditions noted are these: Concentration 32 ug.mL-1; ASSAY_TEST Inhibition of Fungal Growth; detection method Absorption (OD530).
For test [3], the system named is Cryptococcus neoformans. The note with it: Concentration 32 ug.mL-1; ASSAY_TEST Inhibition of Fungal Growth; detection method Resazurin; Absorption (OD600-OD570); plate type 384well; NBS; CORNING #3640. (The colour change of resazurin is a common sign of viable cells or microbes.)

Entries with a potency or affinity are not part of this list.

By Inhibition is commonly meant the drop in the measured response relative to a control, in per cent. As for `Cc1ccc(Oc2nccn3c(=O)n(CC(=O)NCCC4=CCCCC4)nc23)cc1`, the values for the Inhibition in test [1], in test [2] and in test [3] were 12.14%, 4.38% and -9.17%, respectively.

On to `COc1ccc(CNC(=O)Cn2nc3c(N4CCN(c5ccccc5C)CC4)nccn3c2=O)cc1`, for which the Inhibition was -11.16% in test [1], 37.75% in test [2] and -4.67% in test [3].

For `COc1ccc(NC(=O)Cn2nc3c(Oc4cccc(F)c4)nccn3c2=O)cc1`, the values for the Inhibition in test [1], in test [2] and in test [3] were -11.98%, 4.65% and -6.95%, respectively.

Regarding `Cc1cccc(C)c1NC(=O)CSc1nnc2c3cc(-c4ccc(F)cc4)nn3ccn12`, the values for the Inhibition in test [1], in test [2] and in test [3] were -6.3%, 4.52% and -11.19%, respectively.

As to `O=c1c2nnc(SCc3ccccc3F)n2ccn1-c1ccc(Br)cc1`, the Inhibition in test [1] is on record as 15.43%; in test [2], 3.99%; in test [3], -9.71%.

As for `CSc1cccc(NC(=O)Cn2c(=O)c3nnc(C)n3c3ccccc32)c1`, the figures for the Inhibition in test [1], in test [2] and in test [3] were 4.53%, 4.76% and -2.25%, respectively.

As for `COc1ccc(NC(=O)Cn2nc3ccc(SC(C)(C)C)nn3c2=O)cc1Cl`, the Inhibition in test [1] is listed as 12.99%; in test [2], 3.69%; in test [3], -9.98%.

For `COc1ccc(NC(=O)Cn2nc3c(Sc4ccccc4)nccn3c2=O)cc1`, the Inhibition was 7.48% in test [1], 1.47% in test [2] and -16% in test [3].

On to `COc1cccc(Oc2nccn3c(=O)n(CC(=O)Nc4cc(C)c(Cl)cc4OC)nc23)c1`, for which the Inhibition is -0.9% in test [1], 1.25% in test [2] and -7.05% in test [3].

As for `Cc1ccc(-c2ccc3nn(CC(=O)NC4CCCCC4)c(=O)n3n2)cc1C`, the figures for the Inhibition in test [1], in test [2] and in test [3] were 13.52%, 3.29% and -9.98%, respectively.

Turning to `Cc1ccc(Cl)cc1NC(=O)Cn1nc2c(N3CCOCC3)nc3ccccc3n2c1=O`, the Inhibition is on record as 0.47% in test [1], 3.17% in test [2] and -17.81% in test [3].

The values are drawn from ChEMBL document CHEMBL4513146, “CO-ADD screening of Karazin Kharkiv National University (Ukraine) compounds”.
